Test results published in PubChem BioAssay (EPA / NIEHS).
Where “and” joins values, the source holds several entries; their conditions need not be identical. Identical values can stand only once. Some structures have more than one record in an assay (separate samples or runs), and their calls can disagree. Calls of active or inactive are those of the source. How the source made its calls: active means hit-call score of the fitted dose curve at least 0.9, where 1 is the maximum; inactive means score below 0.9.

These compounds were tested on CYP2C8 (gene 1558) (assay: LTEA_HepaRG_CYP2C8: Life Technologies and Expression Analysis (LTEA) Assay for CYP2C8 using HepaRG (AID 2283483)). Settings: mRNA level, 48 h; actives raise or lower the signal.
Description: LTEA_HepaRG is a cell based, multiplexed-readout assay that uses HepaRG, a human liver cell line, with measurements taken at 48 hours after chemical dosing on a 96-well plate.LTEA_HepaRG_CYP2C8 is one of 102 assay component(s) measured in the LTEA HepaRG cell culture assay. It is a marker of NR mediated metabolism.Data from the assay component LTEA_HepaRG_CYP2C8 was analyzed into 1 endpoint. This assay endpoint, LTEA_HepaRG_CYP2C8, was analyzed with bidirectional fitting relative to DMSO as the negative control and baseline of activity. Using a type of inducible reporter, measures of mRNA induction for gain or loss-of-signal activity can be used to understand regulation of transcription factor activity. To generalize the intended target to other relatable targets, this assay endpoint is annotated to the cyp intended target family, where the subfamily is xenobiotic metabolism.
A total of 1060 chemcials from the ToxCast library were tested in eight-point concentration-response experiments. Cell culture and cytotoxicity assays were conducted at Thermo Fisher Scientific's Custom Services facility (Madison, WI). A single lot of human HepaRG cells (Thermo Fisher Scientific, Frederick, MD) was used for the cell culture experiments. 96-well format collagen type I coated plates of human HepaRG cells were prepared using established methods. Briefly, cryopreserved HepaRG cells were thawed, plated at a density of approximately 100,000 cells/well in HepaRG Thaw, Plate, and General Purpose media (HPRG770, Thermo Fisher Scientific), and incubated for 48 hours. 0.5% DMSO was selected as vehicle control to balance the requisite need of DMSO in HepaRG cultures to maintain differentiation (for example, baseline metabolism, proportions of hepatocytes vs. cholangiocytes), while enabling further hepatic receptor pathway activation (for example, PXR and CAR) in response to chemical exposure. 48 hours after plating, the culture medium was replaced with HepaRG Serum-Free Incudtion Media. Cells were exposed to each test chemical in duplicate and maintained in CO2 incubators for another 48 hours. Chemical plates were thawed to room temperature and 200x concentrations of treatment groups were prepared. 8-point conentration-reponse curves were made with the highest exposure at 100 uM, followed by half-log dilutions, all in 0.5% DMSO. Each test plate contained variouse controls, induction positive controls (1mM phenobarbital), cytotoxicity positive controls ([…] aflatoxin B1), vehicle controls (0.5% DMSO), and total lysis controls (0.5% DMSO). Cell morphology images were taken using an Essen IncuCyte FLR automated microscope, with six 96-well plates imaged in about 24 minutes. Images were captured and exported and JPEG files. Spent culture media was transfered to black-well plates for the LDH assay, and remaining media was sorted at -80 C for later use. Cells were treated with RLT buffer and frozen until shipped for gene expression analysis. Total RNA was isolated from the cell suspension in 75 uL of Buffer RLT (Qiagen, Germantown, MD 20874) by Quintiles/Expression Analysis (Durham, NC) using a custom isolation procedure. Total RNA from each plate well was transferred to a preamplification plate. Fluidigm's 96.96 Dynamic ArrayTM (Fluidigm, Amsterdam, the Netherlands) technology was used for gene expression analyses by quantitative reverse transcription polymerase chain reaction (qRT-PCR, performed by Quintiles/Expression Analysis, Durham, NC)89. Standard TaqManTM Assays (Applied Biosystems/ThermoFisher Scientific, Foster City, CA) were used to assess the expression of 93 genes selected based on their selectivity and sensitivity to important hepatic receptors known to be modulated by environmental chemicals; importance in human hepatocyte functionality; and hepatotoxicity. […]

Compound | AC50 | outcome
CC(C)(C)C(O)/C(=C\c1ccc(Cl)cc1Cl)n1cncn1 (stereo not given) | 3.88 µM (active) | –
O=C(O)C(F)(F)C(F)(F)C(F)(F)C(F)(F)C(F)(F)C(F)(F)C(F)(F)F | 12.8 µM (active) | inactive
COP(=S)(OC)Oc1ccc([N+](=O)[O-])cc1 | – | inactive
COP(=O)(OC)OC=C(Cl)Cl | – | inactive
O=C(O)CCCOc1ccc(Cl)cc1Cl | 14.6 µM (active) | –
CC1(c2ccc(Oc3ccccc3)cc2)OC(=O)N(Nc2ccccc2)C1=O (stereo not given) | 15.9 µM (active) | –
CCOCN(C(=O)CCl)c1c(C)cccc1CC | 83.6 µM (active) | –
CCOC1Oc2ccc(OS(C)(=O)=O)cc2C1(C)C (stereo not given) | 86.4 µM (active) | –
OCCOc1ccccc1 | – | inactive
ClC1C(Cl)C(Cl)C(Cl)C(Cl)C1Cl (stereo not given) | 0.418 µM (active) | inactive
O=S(=O)(O)C(F)(F)C(F)(F)C(F)(F)C(F)(F)C(F)(F)C(F)(F)C(F)(F)C(F)(F)F | 88.2 µM (active) and 12.1 µM (active) and 87.9 µM (active) | –
CC[C@H](C)[C@H]1O[C@]2(C=C[C@@H]1C)C[C@@H]1C[C@@H](C/C=C(\C)[C@@H](O[C@H]3C[C@H](OC)[C@@H](O[C@H]4C[C@H](OC)[C@@H](O)[C@H](C)O4)[C@H](C)O3)[C@@H](C)/C=C/C=C3\CO[C@@H]4[C@H](O)C(C)=C[C@@H](C(=O)O1)[C@]34O)O2 (tested in a mixture with another compound) | 14.1 µM (active) | –
O=[N+]([O-])/N=C1\NCCN1Cc1ccc(Cl)nc1 | 74.1 µM (active) | –
N#Cc1c(Cl)c(Cl)c(Cl)c(C#N)c1Cl | 50 µM (active) | –
O=C1c2ccccc2C(=O)N1SC(Cl)(Cl)Cl | – | inactive
O=C(O)COc1ccc(Cl)cc1Cl | 22 µM (active) | –
Oc1cc(Cl)ccc1Oc1ccc(Cl)cc1Cl | 86.4 µM (active) | inactive
CC(C)(C)C(O)C(Oc1ccc(Cl)cc1)n1cncn1 (stereo not given) | 3.91 µM (active) and 4.21 µM (active) | inactive

Compound | AC50 | outcome
COc1nn(CSP(=S)(OC)OC)c(=O)s1 | – | inactive
N#CN | – | inactive
CCN(CC)C(=O)SCc1ccc(Cl)cc1 | – | inactive
O=S1OCC2C(CO1)C1(Cl)C(Cl)=C(Cl)C2(Cl)C1(Cl)Cl (stereo not given) | 81.1 µM (active) | –
O=[N+]([O-])c1c(Cl)c(Cl)c(Cl)c(Cl)c1Cl | – | inactive
Clc1ccccc1-c1nnc(-c2ccccc2Cl)nn1 | – | inactive
CNC(=O)CSP(=S)(OC)OC | – | inactive
CCCN(CCC)c1c([N+](=O)[O-])cc(C(F)(F)F)cc1[N+](=O)[O-] | – | inactive
C[C@H]1[C@H](c2ccc(Cl)cc2)SC(=O)N1C(=O)NC1CCCCC1 | 77.8 µM (active) | –
CCC(C)(C)C(=O)OC1=C(c2ccc(Cl)cc2Cl)C(=O)OC12CCCCC2 | – | inactive
CCCN(CCOc1c(Cl)cc(Cl)cc1Cl)C(=O)n1ccnc1 | 28.4 µM (active) | –
CCC(C)Nc1c([N+](=O)[O-])cc(C(C)(C)C)cc1[N+](=O)[O-] (stereo not given) | 12.6 µM (active) | –
COP(=S)(OC)Oc1ccc(SC)c(C)c1 | – | inactive
Oc1ccc(Cl)cc1Cc1ccccc1 | – | inactive
CNC(=O)Oc1cccc(N=CN(C)C)c1 | – | inactive
O=C(NC(=O)c1c(F)cccc1F)Nc1ccc(OC(F)(F)C(F)OC(F)(F)F)c(Cl)c1 (stereo not given) | – | inactive
Cc1[nH]c(=O)n(C(C)(C)C)c(=O)c1Cl | – | inactive
CNC(=O)Oc1ccccc1OC(C)C | – | inactive
